The full list was thinned out, with hits kept by preference.
KDM5B inhibitor – blocks human KDM5B histone demethylase activity; AID 1347165; hit rate 2.6% among 220,000; Potency, µM (doses to about 57.7 µM), hits mostly inhibitors; KDM5B demethylase, FDH-coupled NADH fluorescence (FDH is formaldehyde dehydrogenase); Q9UGL1; active = well fitted inhibition curve with a large enough effect; also: 0% is about no effect; nearly all actives have a fitted effect of over 70% in size
Target sequence (Q9UGL1 whole entry, looked up): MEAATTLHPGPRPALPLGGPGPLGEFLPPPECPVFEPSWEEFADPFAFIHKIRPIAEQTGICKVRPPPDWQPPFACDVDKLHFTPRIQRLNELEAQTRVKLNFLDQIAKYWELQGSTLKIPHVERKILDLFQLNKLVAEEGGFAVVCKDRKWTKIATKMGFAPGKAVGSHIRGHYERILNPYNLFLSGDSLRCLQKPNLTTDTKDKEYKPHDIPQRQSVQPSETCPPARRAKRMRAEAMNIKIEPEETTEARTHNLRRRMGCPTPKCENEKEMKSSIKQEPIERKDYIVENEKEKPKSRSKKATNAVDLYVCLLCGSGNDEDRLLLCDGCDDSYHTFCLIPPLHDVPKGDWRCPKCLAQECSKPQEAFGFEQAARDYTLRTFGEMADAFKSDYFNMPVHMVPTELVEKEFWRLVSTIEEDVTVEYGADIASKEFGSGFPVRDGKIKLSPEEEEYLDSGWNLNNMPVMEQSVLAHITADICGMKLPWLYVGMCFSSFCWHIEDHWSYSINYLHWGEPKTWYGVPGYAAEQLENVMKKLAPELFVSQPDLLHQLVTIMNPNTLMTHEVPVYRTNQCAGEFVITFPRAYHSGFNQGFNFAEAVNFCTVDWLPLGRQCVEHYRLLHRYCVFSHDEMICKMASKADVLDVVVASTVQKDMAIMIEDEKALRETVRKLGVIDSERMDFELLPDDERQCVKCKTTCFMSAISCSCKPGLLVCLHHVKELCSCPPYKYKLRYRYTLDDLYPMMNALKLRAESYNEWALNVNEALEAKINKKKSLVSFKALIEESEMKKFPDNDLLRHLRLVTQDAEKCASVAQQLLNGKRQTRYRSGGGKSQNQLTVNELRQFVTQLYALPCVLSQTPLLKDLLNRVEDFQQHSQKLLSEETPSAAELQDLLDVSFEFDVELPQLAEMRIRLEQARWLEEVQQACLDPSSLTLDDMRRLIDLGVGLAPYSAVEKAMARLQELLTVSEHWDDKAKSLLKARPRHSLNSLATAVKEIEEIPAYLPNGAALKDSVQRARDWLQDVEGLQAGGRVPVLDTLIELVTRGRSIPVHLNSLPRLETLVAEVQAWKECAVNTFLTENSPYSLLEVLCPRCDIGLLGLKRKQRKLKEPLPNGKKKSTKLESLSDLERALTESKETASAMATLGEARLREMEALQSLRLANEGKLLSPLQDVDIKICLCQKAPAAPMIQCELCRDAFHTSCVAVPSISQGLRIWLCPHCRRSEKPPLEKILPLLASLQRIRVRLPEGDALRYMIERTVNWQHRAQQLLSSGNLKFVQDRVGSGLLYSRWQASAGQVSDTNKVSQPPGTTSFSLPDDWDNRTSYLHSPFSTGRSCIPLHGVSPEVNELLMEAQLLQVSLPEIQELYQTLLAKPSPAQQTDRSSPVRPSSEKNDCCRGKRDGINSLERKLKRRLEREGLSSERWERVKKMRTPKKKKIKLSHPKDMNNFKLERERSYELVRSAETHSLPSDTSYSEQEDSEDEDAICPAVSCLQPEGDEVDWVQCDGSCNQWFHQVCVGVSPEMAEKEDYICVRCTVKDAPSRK
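Coupled FDH/NAD⁺ fluorescence readout. KDM5BΔAP 200 nM final; compound titration, 10 min RT preincubation; substrate mix 12.5 µM H3K4me3, 25 µM 2-OG, 50 µM Fe(II), 100 µM ascorbate, 0.25 mM NAD⁺, 0.25 U/mL FDH; ΔRFU over 30 min.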
An asterisk follows results filed as active; i = inactive. Potency is read from the fitted curve at half-maximal effect.

SMILES	KDM5B inhibitor
COc1cccc(NC(=O)N2CCc3nc4cc(-c5ccccc5Cl)[nH]n4c(=O)c3C2)c1	25.1µM*
Cc1ccccc1C1C2=C(CC(C)(C)CC2=O)OC2=C1C(=O)CC(C)(C)C2	i
O=C(NCc1ccsc1)c1nc(-c2ccc(Cl)cc2)c2cnccn12	i
COc1ccc(CNCc2sccc2C)cc1	i
COc1ccc(-c2noc([C@@H]3C[C@H](NCc4cccc(C#N)c4)CN3C)n2)cc1	i
COc1ccc2c(c1)c(C(C(=O)O)N1CCN(Cc3ccccc3)CC1)cn2CC(=O)O (centres undefined)	i
CCOc1ccc(CC(=O)NC2CCN(c3cc(-c4ccc(F)cc4)[nH]n3)C2)cc1OCC (centres undefined)	8.91µM*
Cc1ccccc1NC(=O)C(C)Sc1ncnc2ccccc12 (centres undefined)	i
O=C1NCc2ccccc2CC12CCCCN2Cc1cncs1 (centres undefined)	i
NC(=O)c1cccc(CN2CCCC23Cc2ccccc2N(C(=O)c2ccc(Cl)cc2)C3)c1 (centres undefined)	79.4µM*
Cc1ccc(CC(=O)N2CCCN(c3cc(-c4ccccc4)[nH]n3)CC2)cc1	28.2µM*
FC(F)(F)CN1C2CCC1CN(c1cnccn1)C2	i
COc1ccc(Cn2c3c(c(=O)n2Cc2ccccc2)CCN(C(=O)Cc2cccc(Cl)c2)C3)cc1	i
O=C(NCCN1CCCC1)c1cc2cn(C3CC3)cc2s1	10µM*
Cc1cc(NC(=O)COC(=O)C2(c3ccc(Cl)cc3)CCC2)no1	i
COC(=O)c1cccc(OCc2ccccc2C#N)c1	i
CC1CCCC(NC(=O)Cc2cccc3ccccc23)C1C (centres undefined)	i
COc1ccc(OC)c(CNC(=O)c2cnc(N(C)C)nc2)c1	i
Cc1nnc2n1CCC(NC(=O)c1ccoc1)CC2 (centres undefined)	i
COc1ccc(Br)cc1C(=O)Nc1c(NCc2ccccc2)c2ccccc2oc1=O	i
O=C(O)[C@@H]1CN(Cc2ccccc2)C[C@@H]1C(=O)N1CCOCC1	i
COCCNC(=O)Cc1c[nH]c2ncc(-c3ccccc3)cc12	39.8µM*
COc1ccc(/C=C/C(=O)OCCN(C)C)cc1	i
CC(C)CN1C(=O)c2cccn2CC1CNC(=O)c1cccs1 (centres undefined)	i
COc1cc(CC(=O)N2CCN(C(=O)c3ccc4ccccc4c3)CC2)cc(OC)c1OC	i
SMILES	KDM5B inhibitor
COc1cc(-c2cc3c(nc2OC)nc(CC2CC2)n3C)ccn1	39.8µM*
COc1ccc(CCN2Cc3cc(NC(=O)c4ccc(F)cc4F)ccc3OC(C)C2=O)cc1 (centres undefined)	i
CN(C)C(=O)N1CCn2nc(CNC(=O)c3cccc(-n4cnnc4)c3)cc2C1	i
O=C1NC2(CCCC2)C(=O)N1Cc1coc(-c2cccc(Cl)c2)n1	i
COc1ccc2[nH]c3c(c2c1)CCN(C)C31CCN(C(=O)c2ccncc2)CC1	i
Cc1nc2ncccn2c1C(=O)N[C@H]1CCOC[C@H]1C1CCOCC1	28.2µM*
COCCn1c(=O)c2c(nc(-n3nc(C)c(C)c3C)n2Cc2ccccc2)n(C)c1=O	i
CCNC(=O)N(C1CC1)C1CCOC2(CCN(C(=O)Nc3ccccc3F)CC2)C1 (centres undefined)	i
Cc1nnc2n1CCC(NC(=O)c1ccc3cc[nH]c3c1)CC2 (centres undefined)	28.2µM*
COc1ccc(C(=O)NCCCc2ccccc2)cc1	i
CC[C@@]1(O)CCN(c2nc(N)c3cc(OC)c(OC)cc3n2)C[C@H]1O	31.6µM*
COc1ccccc1C(=O)N1CCCC(c2nn(-c3ccc(Cl)cc3)c(=O)[nH]2)C1 (centres undefined)	i
O=C(NCCC1=CCCCC1)C1CCN(C(=O)c2ncn3c2COC(c2ccccc2)C3)CC1 (centres undefined)	i
CN(C)c1nc2c(c(=O)[nH]1)CCN(Cc1ccc(Cl)c(F)c1)CC2	28.2µM*
COc1ccc(NS(=O)(=O)c2ccc(-c3cnc(C4CC4)o3)cc2)cc1	i
CCN(CC)CC[C@H]1CN(C(=O)C2CCC2)CC[C@H]1CC(=O)O	i
CC(C)=CCC1(CO)CCCN(CC(=O)N2CCCCCC2)C1 (centres undefined)	i
O=C(NC1CCc2ccccc21)C1Cc2ccccc2O1 (centres undefined)	i
Cc1cc(=O)n(CC(=O)Nc2cccc(C(C)C)c2)c(N2CCOCC2)n1	i
CN1CCN(S(=O)(=O)c2cc3cc(Cl)ccc3oc2=O)CC1	i
CCOC(=O)Oc1ccc2c(=O)c(Oc3ccc(CC)cc3)c(C(F)(F)F)oc2c1	i
Cc1noc(-c2cccc(OC3CN(C(=O)c4cccc5[nH]ccc45)C3)c2)n1	28.2µM*
COc1ccc2c(c1)CCN=C2C[C@H]1CN(C(=O)C(C)(C)C)CC[C@H]1CC(=O)O	i
COc1ccc(-c2onc(C)c2C(=O)NCCOc2ccccc2)cc1	i
Cc1nn(C)c2ncc(NC(=O)CCc3ncc(-c4ccc(F)cc4)o3)cc12	i
N#CCC(=O)Nc1ccc(C(=O)OCc2ccc(Cl)c(Cl)c2)cc1	i

Screening data deposited in PubChem by National Center for Advancing Translational Sciences (NCATS).
